Test results published in PubChem BioAssay AID1159580 (chemical genetic matrix, 2015).
Screen size: about 5,500 compounds; about 2,000 (36%) were called active. Another 18% or so got no clear call; they are omitted. No stated cut-off is given here; in the data, active means normalized growth mostly below about 0.91 (no sharp cut-off); inconclusive means no clear call, values can overlap the other calls; inactive means mostly above about 0.92. The list shows a part of the results.

Assay: chemical genetic growth profiling, strain panel (AID 1159580);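 further: tested at 20 µM; growth read once vehicle control cultures reached saturation at 30 °C; 1 = growth at the plate median or of vehicle wells; lower values mean less growth of the strain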
Conditions: S. cerevisiae deletion strains, growth OD

Measured: normalized growth

O=C(OC1Cc2c(O)cc(O)cc2OC1c1cc(O)c(O)c(O)c1-c1c(C2Oc3cc(O)cc(O)c3CC2OC(=O)c2cc(O)c(O)c(O)c2)cc(O)c(O)c1O)c1cc(O)c(O)c(O)c1 (centres undefined)
inactive: locus YAL026C, strain drs2, active compounds read low 0.982 | locus YAL030W, strain snc1, active compounds read low 0.998 | locus YBL061C, strain skt5, active compounds read low 0.982 | locus YBR009C, strain hhf1, active compounds read low 0.995 | locus YBR021W, strain FUR4, active compounds read low 0.988 | locus YBR023C, strain chs3, active compounds read low 0.941 | locus YBR171W, strain sec66, active compounds read low 1.01 | locus YBR229C, strain ROT2, active compounds read low 1 | locus YBR231C, strain swc5, active compounds read low 0.929 | locus YBR279W, strain paf1, active compounds read low 0.989 | locus YCL011C, strain gbp2, active compounds read low 1.01 | locus YCL016C, strain dcc1, active compounds read low 1.01 | locus YCL029C, strain bik1, active compounds read low 0.981 | locus YCL061C, strain MRC1, active compounds read low 1.01 | locus YCL069W, strain vba3, active compounds read low 1.02 | locus YCR088W, strain abp1, active compounds read low 1.02 | locus YDL005C, strain med2, active compounds read low 1.02 | locus YDL035C, strain GPR1, active compounds read low 1.04 | locus YDL040C, strain nat1, active compounds read low 1.03 | locus YDL074C, strain BRE1, active compounds read low 0.969 | locus YDL101C, strain DUN1, active compounds read low 1 | locus YDL185W, strain tfp1, active compounds read low 0.988 | locus YDL192W, strain arf1, active compounds read low 0.985 | locus YDR001C, strain nth1, active compounds read low 1.02 | locus YDR101C, strain arx1, active compounds read low 0.998 | locus YDR150W, strain NUM1, active compounds read low 1 | locus YDR159W, strain sac3, active compounds read low 1.11 | locus YDR162C, strain NBP2, active compounds read low 1.02 | locus YDR195W, strain ref2 1.07 | locus YDR297W, strain sur2, active compounds read low 0.992 | locus YDR318W, strain mcm21, active compounds read low 0.995 | locus YDR334W, strain swr1, active compounds read low 0.977 | locus YDR335W, strain msn5, active compounds read low 1 | locus YDR388W, active compounds read low 0.99 | locus YDR392W, strain spt3, active compounds read low 1.02 | locus YDR502C, strain sam2, active compounds read low 0.985 | locus YEL003W, strain gim4, active compounds read low 0.989 | locus YEL037C, strain rad23, active compounds read low 0.993 | locus YEL061C, strain CIN8 (second series), active compounds read low 1.01 | locus YEL061C, strain CIN8, active compounds read low 1.01 | locus YER016W, strain bim1, active compounds read low 1.01 | locus YER110C, active compounds read low 0.994 | locus YER111C, strain swi4, active compounds read low 0.973 | locus YER155C, strain BEM2 (second series), active compounds read low 0.994 | locus YER155C, strain BEM2, active compounds read low 0.977 | locus YER167W, strain BCK2, active compounds read low 1 | locus YFR010W, strain ubp6, active compounds read low 0.934 | locus YGL078C, strain dbp3, active compounds read low 0.987 | locus YGL086W, strain mad1, active compounds read low 1 | locus YGL167C, strain pmr1, active compounds read low 1 | locus YGL173C, strain kem1, active compounds read low 0.981 | locus YGL227W, strain vid30, active compounds read low 1.05 | locus YGL240W, strain doc1, active compounds read low 1.04 | locus YGL248W, strain PDE1, active compounds read low 1 | locus YGL253W, strain hxk2, active compounds read low 0.994 | locus YGR078C, strain PAC10, active compounds read low 0.983 | locus YGR135W, strain pre9, active compounds read low 0.989 | locus YGR252W, strain gcn5, active compounds read low 1.01 | locus YHR013C, strain ard1, active compounds read low 0.852 | locus YHR030C, strain SLT2, active compounds read low 0.998 | locus YHR079C, strain IRE1 (second series), active compounds read low 0.987 | locus YHR094C, strain hxt1, active compounds read low 0.989 | locus YHR129C, strain ARP1, active compounds read low 0.983 | locus YHR142W, strain chs7, active compounds read low 0.95 | locus YHR200W, strain rpn10, active compounds read low 1 | locus YIL066C, strain RNR3, active compounds read low 1.03 | locus YIL073C, strain SPO22, active compounds read low 1.1 | locus YIL125W, strain kgd1, active compounds read low 0.973 | locus YIR030C, strain dcg1, active compounds read low 0.995 | locus YJL092W, strain hpr5, active compounds read low 1.03 | locus YJL095W, strain BCK1 (second series), active compounds read low 0.987 | locus YJL095W, strain BCK1, active compounds read low 0.976 | locus YJL115W, strain asf1, active compounds read low 1.02 | locus YJL129C, strain trk1, active compounds read low 1.04 | locus YJL134W, strain LCB3, active compounds read low 1.02 | locus YJL154C, strain vps35, active compounds read low 1.01 | locus YJL164C, strain tpk1, active compounds read low 0.937 | locus YJL166W, strain qcr8, active compounds read low 0.989 | locus YJL168C, strain set2, active compounds read low 0.981
active: locus YAL021C, strain ccr4, active compounds read low 0.833 | locus YDR069C, strain doa4, active compounds read low 0.797 | locus YDR137W, strain rgp1, active compounds read low 0.833 | locus YER015W, strain faa2, active compounds read low 0.926 | locus YHR027C, strain rpn1, active compounds read low 0.849
